# Values joined by “and” are separate entries in the source; they are usually repeats but may differ in a detail not shown here. Identical values can stand only once. Unmarked numbers belong to inactive results. Records with an inconclusive call do not appear. Where a call stands in place of a potency, no number is given. Active and inactive are the calls of the source. Unless noted, calls come from the whole dose curve; as a rule, active = well fitted curve in the direction sought with a large enough effect; inconclusive = small, poorly fitted or top-dose-only effect, or another doubt; inactive = no such curve, though single readings can be large; an effect the other way counts as inactive or inconclusive.
# Tests used:
# UISO = assay: qHTS assay to identify novel small-molecules to repurpose for Merkel cell carcinoma treatment (AID 1296009); settings: MCC and control cell lines, CellTiter-Glo viability, 72 h; series mostly up to 46 µM; note: nearly all actives have a fitted effect of over 60% in size; note: potency is the fitted concentration of half-maximal effect
# How it was run: (§1)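 Dose-response viability screen; 72 hr exposure at 37 degree celsius; CellTiter-Glo added, 10 min room temperature, luminescence read; RLUs scaled between no-cell and DMSO wells.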
# WaGa = assay: as above; settings: MCC and control cell lines, CellTiter-Glo viability, 72 h; series mostly up to 46 µM
# How it was run: as §1
# C33A = assay: Primary qHTS to identify gynecologic anti-cancer compounds using libraries of approved drugs and bioactive compounds (AID 1345084); settings: Gynecologic cancer cell panel viability, ATPlite luminescence, 48 h; series mostly up to 57.5 µM; note: nearly all actives have a fitted effect of over 55% in size
# How it was run: (§2)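 In this quantitative HTS, cell killing is estimated from loss of ATP-dependent luciferase light. Cells see five compound concentrations over a 48 h exposure.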
# CAOV3 = assay: as above; settings: Gynecologic cancer cell panel viability, ATPlite luminescence, 48 h; series mostly up to 57.5 µM
# How it was run: as §2
# CASKI = assay: as above; settings: Gynecologic cancer cell panel viability, ATPlite luminescence, 48 h; series mostly up to 57.5 µM
# How it was run: as §2
# Es-2 = assay: as above; settings: Gynecologic cancer cell panel viability, ATPlite luminescence, 48 h; series mostly up to 57.5 µM
# How it was run: as §2
# HeLa = assay: as above; settings: Gynecologic cancer cell panel viability, ATPlite luminescence, 48 h; series mostly up to 57.5 µM
# How it was run: as §2
# Hek293T = assay: as above; settings: Gynecologic cancer cell panel viability, ATPlite luminescence, 48 h, control line for the selectivity index; series mostly up to 57.5 µM
# How it was run: as §2
# JEG-3 = assay: as above; settings: Gynecologic cancer cell panel viability, ATPlite luminescence, 48 h; series mostly up to 57.5 µM
# How it was run: as §2
# OV90 = assay: as above; settings: Gynecologic cancer cell panel viability, ATPlite luminescence, 48 h; series mostly up to 57.5 µM
# How it was run: as §2
# PA-1 = assay: as above; settings: Gynecologic cancer cell panel viability, ATPlite luminescence, 48 h; series mostly up to 57.5 µM
# How it was run: as §2
# Tov-21-G = assay: as above; settings: Gynecologic cancer cell panel viability, ATPlite luminescence, 48 h; series mostly up to 57.5 µM
# How it was run: as §2
# Tov112D = assay: as above; settings: Gynecologic cancer cell panel viability, ATPlite luminescence, 48 h; series mostly up to 57.5 µM
# How it was run: as §2
# SKOV3 = assay: as above; settings: Gynecologic cancer cell panel viability, ATPlite luminescence, 48 h; series mostly up to 57.5 µM
# How it was run: as §2
# [1] = Drug repurposing screens with cells derived from glioblastoma tumor samples (AID 1345199); settings: GBM patient neurospheres viability, ATP luminescence, 48 h; note: nearly all actives have a fitted effect of over 40% in size
# How it was run: (§3)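 Primary testing used CD133+ neurospheres from four GBM patients, seven concentrations, 48 h exposure and ATP-based viability; confirmation added three slower-growing patient lines.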
# astro = assay: as above; settings: viability, ATP luminescence, 48 h; series mostly up to 45.9 µM
# How it was run: as §3
# [2] = qHTS assay to identify inhibitors of the type 1 interferon - major histocompatibility complex class I in skeletal muscle: Counter screen cell viability and HiBit confirmation (AID 1347412); settings: iHSKM muscle cells + IFN-b, HiBiT or CellTiter-Glo, 24 h; Potency: HiBiT; Viability, at 45.9 µM (top of the series); note: nearly all actives have a fitted effect of over 60% in size
# How it was run: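 Duplicate plates, pinned identically: one read for HiBiT-tagged endogenous HLA-B luminescence, the other for ATP-content viability via CellTiter Glo. Cells were genome-engineered human myoblasts given 4 ng/ml IFN-b; compounds 12-pt, 1:3 from 46 uM final; 24 hr exposure.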
# [3] = molecular target: Nuclear receptor subfamily 1 group I member 2 (Rattus norvegicus) (UniProt Q9R1A7); assay: qHTS assay for small molecule activators of the rat pregnane X receptor (rPXR) signaling pathway (AID 651751; call rule not given here); settings: rPXR reporter cells, luciferase (One-Glo), 24 h
# [4] = qHTS assay for small molecule activators of the human pregnane X receptor (PXR) signaling pathway (AID 720659; call rule not given here)
# [5] = at 45.9 µM (top of the series), tumour line B
# [6] = at 45.9 µM (top of the series), tumour line D
# [7] = at 46.1 µM (top of the series), tumour line C
# [8] = at 91.6 µM (top of the series), tumour line B
# [9] = at 91.6 µM (top of the series), tumour line D
# [10] = at 99.2 µM (top of the series), tumour line C
# [11] = at 46 µM (top of the series), tumour line A
# Nuclear receptor subfamily 1 group I member 2 (Rattus norvegicus), sequence (Q9R1A7 whole entry, looked up): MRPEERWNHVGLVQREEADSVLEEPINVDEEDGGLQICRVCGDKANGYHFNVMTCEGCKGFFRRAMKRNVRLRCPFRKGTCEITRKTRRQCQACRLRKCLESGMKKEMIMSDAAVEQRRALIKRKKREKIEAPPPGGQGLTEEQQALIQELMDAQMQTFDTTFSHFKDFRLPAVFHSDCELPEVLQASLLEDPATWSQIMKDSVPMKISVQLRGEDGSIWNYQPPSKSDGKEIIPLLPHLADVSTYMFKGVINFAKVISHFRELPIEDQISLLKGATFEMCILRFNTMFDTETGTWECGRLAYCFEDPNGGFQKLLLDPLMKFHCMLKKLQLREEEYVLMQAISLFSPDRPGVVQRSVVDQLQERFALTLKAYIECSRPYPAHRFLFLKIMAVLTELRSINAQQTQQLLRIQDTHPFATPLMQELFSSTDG
smiles,measurement,setting,value
Cc1c(N)cccc1C(F)(F)F,Potency,UISO,inactive
same,Potency,WaGa,inactive
same,Potency,C33A,inactive
same,Potency,CAOV3,inactive
same,Potency,CASKI,inactive
same,Potency,Es-2,inactive
same,Potency,HeLa,inactive
same,Potency,Hek293T,inactive
same,Potency,JEG-3,inactive
same,Potency,OV90,inactive
same,Potency,PA-1,inactive
same,Potency,Tov-21-G,inactive
same,Potency,Tov112D,inactive
CCCCC(=O)OCC(=O)[C@H]1[C@H](C)C[C@H]2[C@@H]3C[C@H](F)C4=CC(=O)C=C[C@]4(C)[C@@]3(F)[C@@H](O)C[C@@]21C,Potency,UISO,inactive
same,Potency,WaGa,inactive
same,Potency,C33A,inactive
same,Potency,CAOV3,inactive
same,Potency,CASKI,inactive
same,Potency,Es-2,inactive
same,Potency,HeLa,inactive
same,Potency,Hek293T,inactive
same,Potency,JEG-3,inactive
same,Potency,OV90,inactive
same,Potency,PA-1,inactive
same,Potency,SKOV3,inactive
same,Potency,Tov-21-G,inactive
same,Potency,Tov112D,inactive
same,"activity, negative = cell killing",[1]; [5],-0.839%
same,"activity, negative = cell killing",[1]; [6],-9.99%
same,"activity, negative = cell killing",[1]; [7],14.8%
same,Potency,astro,inactive
same,Potency,[2],inactive
CC(=O)N[C@@H](CCC(N)=O)C(=O)O,Potency,UISO,inactive
same,Potency,WaGa,inactive
same,Potency,C33A,inactive
same,Potency,CAOV3,inactive
same,Potency,CASKI,inactive
same,Potency,Es-2,inactive
same,Potency,HeLa,inactive
same,Potency,Hek293T,inactive
same,Potency,JEG-3,inactive
same,Potency,OV90,inactive
same,Potency,PA-1,inactive
same,Potency,SKOV3,inactive
same,Potency,Tov-21-G,inactive
same,Potency,Tov112D,inactive
same,"activity, negative = cell killing",[1]; [5],-17.6%
same,"activity, negative = cell killing",[1]; [6],-7.79%
same,"activity, negative = cell killing",[1]; [7],-4.41%
same,Potency,astro,inactive
C[C@H]1C[C@@H]2[C@H]([C@@H](O)C[C@@]3(C)[C@H]2CC[C@]3(O)C(=O)CO)[C@@]2(C)C=CC(=O)C=C12,Potency,UISO,inactive
same,Potency,WaGa,inactive
same,Potency,C33A,inactive
same,Potency,CAOV3,inactive
same,Potency,CASKI,inactive
same,Potency,Es-2,inactive
same,Potency,HeLa,inactive
same,Potency,Hek293T,inactive
same,Potency,JEG-3,inactive
same,Potency,OV90,inactive
same,Potency,PA-1,inactive
same,Potency,SKOV3,inactive
same,Potency,Tov-21-G,inactive
same,Potency,Tov112D,inactive
same,Potency,[2],inactive
COC(=O)c1c(Cl)c(Cl)c(C(=O)OC)c(Cl)c1Cl,Potency,UISO,inactive
same,Potency,WaGa,inactive
same,Potency,C33A,inactive
same,Potency,CAOV3,inactive
same,Potency,CASKI,inactive
same,Potency,Es-2,inactive
same,Potency,HeLa,inactive
same,Potency,Hek293T,inactive
same,Potency,JEG-3,inactive
same,Potency,OV90,inactive
same,Potency,PA-1,inactive
same,Potency,Tov-21-G,inactive
same,Potency,Tov112D,inactive
same,"activity, negative = cell killing",[1]; [8],-13.9%
same,"activity, negative = cell killing",[1]; [9],-16.3%
same,"activity, negative = cell killing",[1]; [10],-5.72%
same,Potency,astro,inactive
same,max response,[3],2.2%
Cc1nc(C2CCCCC2)c(-c2ccc(S(N)(=O)=O)c(F)c2)o1,Potency,UISO,inactive
same,Potency,WaGa,inactive
same,Potency,C33A,inactive
same,Potency,CAOV3,inactive
same,Potency,CASKI,inactive
same,Potency,Es-2,inactive
same,Potency,HeLa,inactive
same,Potency,Hek293T,inactive
same,Potency,JEG-3,inactive
same,Potency,OV90,inactive
same,Potency,PA-1,inactive
same,Potency,Tov-21-G,inactive
same,Potency,Tov112D,inactive
Cc1ccc2ccc(Cl)cc2n1,Potency,UISO,inactive
same,Potency,WaGa,inactive
same,Potency,C33A,inactive
same,Potency,CAOV3,inactive
same,Potency,CASKI,inactive
same,Potency,Es-2,inactive
same,Potency,HeLa,inactive
same,Potency,Hek293T,inactive
same,Potency,JEG-3,inactive
same,Potency,OV90,inactive
same,Potency,PA-1,inactive
same,Potency,Tov-21-G,inactive
same,Potency,Tov112D,inactive
CCC(C(=O)NC(=O)NC(C)=O)c1ccccc1 (stereo unspecified),Potency,UISO,inactive
same,Potency,WaGa,inactive
same,Potency,C33A,inactive
same,Potency,CAOV3,inactive
same,Potency,CASKI,inactive
same,Potency,Es-2,inactive
same,Potency,HeLa,inactive
same,Potency,Hek293T,inactive
same,Potency,JEG-3,inactive
same,Potency,OV90,inactive
same,Potency,PA-1,inactive
same,Potency,Tov-21-G,inactive
same,Potency,Tov112D,inactive
same,"activity, negative = cell killing",[1]; [5],-11.4%
same,"activity, negative = cell killing",[1]; [6],-13.3%
same,"activity, negative = cell killing",[1]; [11],-27.9%
same,"activity, negative = cell killing",[1]; [7],-4.25%
same,Potency,astro,inactive
COc1cc(C=O)ccc1O,Potency,UISO,inactive
same,Potency,WaGa,inactive
same,Potency,C33A,inactive
same,Potency,CAOV3,inactive
same,Potency,CASKI,inactive
same,Potency,Es-2,inactive
same,Potency,HeLa,inactive
same,Potency,Hek293T,inactive
same,Potency,JEG-3,inactive
same,Potency,OV90,inactive
same,Potency,PA-1,inactive
same,Potency,SKOV3,inactive
same,Potency,Tov-21-G,inactive
same,Potency,Tov112D,inactive
same,"activity, negative = cell killing",[1]; [5],-12.2%
same,"activity, negative = cell killing",[1]; [6],2.3%
same,"activity, negative = cell killing",[1]; [7],-15.5%
same,Potency,astro,inactive
same,max response,[3],1.03% and -2.41%
same,outcome,[4],inactive
NCC(=O)O,Potency,UISO,inactive
same,Potency,WaGa,inactive
same,Potency,C33A,inactive
same,Potency,CAOV3,inactive
same,Potency,CASKI,inactive
same,Potency,Es-2,inactive
same,Potency,HeLa,inactive
same,Potency,Hek293T,inactive
same,Potency,JEG-3,inactive
same,Potency,OV90,inactive
same,Potency,PA-1,inactive
same,Potency,SKOV3,inactive
same,"activity, negative = cell killing",[1]; [5],10.4%
same,"activity, negative = cell killing",[1]; [6],4.74%
same,"activity, negative = cell killing",[1]; [11],1.41%
same,"activity, negative = cell killing",[1]; [7],-6.24%
same,Potency,astro,inactive
CCCCC(CC)COC(=O)c1ccccc1C(=O)O (stereo unspecified),Potency,UISO,inactive
same,Potency,WaGa,inactive
same,Potency,C33A,inactive
same,Potency,CAOV3,inactive
same,Potency,CASKI,inactive
same,Potency,Es-2,inactive
same,Potency,HeLa,inactive
same,Potency,Hek293T,inactive
same,Potency,JEG-3,inactive
same,Potency,OV90,inactive
same,Potency,PA-1,inactive
same,Potency,SKOV3,inactive
same,Potency,Tov-21-G,inactive
same,Potency,Tov112D,inactive
same,"activity, negative = cell killing",[1]; [8],-11.6%
same,"activity, negative = cell killing",[1]; [9],-15.6%
same,"activity, negative = cell killing",[1]; [10],-7.68%
same,Potency,astro,inactive
same,max response,[3],1.45% and -0.807%
O=C(NO)c1ccccc1,Potency,UISO,inactive
same,Potency,WaGa,32.6 µM (active)
same,Potency,C33A,inactive
same,Potency,CAOV3,inactive
same,Potency,CASKI,inactive
same,Potency,Es-2,inactive
same,Potency,HeLa,inactive
same,Potency,Hek293T,inactive
same,Potency,JEG-3,inactive
same,Potency,OV90,inactive
same,Potency,PA-1,inactive
same,Potency,SKOV3,inactive
same,Potency,Tov-21-G,inactive
same,Potency,Tov112D,inactive
same,"activity, negative = cell killing",[1]; [8],-25.1%
same,"activity, negative = cell killing",[1]; [9],-20.6%
same,"activity, negative = cell killing",[1]; [10],-13.7%
same,Potency,astro,inactive
same,max response,[3],-1.37%
same,outcome,[4],inactive
O=C(CCCl)NCCc1ccccc1,Potency,UISO,inactive
same,Potency,WaGa,inactive
same,Potency,C33A,inactive
same,Potency,CAOV3,inactive
same,Potency,CASKI,inactive
same,Potency,Es-2,inactive
same,Potency,HeLa,inactive
same,Potency,Hek293T,inactive
same,Potency,JEG-3,inactive
same,Potency,OV90,inactive
same,Potency,PA-1,inactive
same,Potency,Tov-21-G,inactive
same,Potency,Tov112D,inactive
CCN1CCN(C(=O)N[C@@H](C(=O)N[C@@H]2C(=O)N3[C@@H]2SC(C)(C)[C@H]3C(=O)O)c2ccccc2)C(=O)C1=O,Potency,UISO,inactive
same,Potency,WaGa,inactive
same,Potency,C33A,inactive
same,Potency,CAOV3,inactive
same,Potency,CASKI,inactive
same,Potency,Es-2,inactive
same,Potency,HeLa,inactive
same,Potency,Hek293T,inactive
same,Potency,JEG-3,inactive
same,Potency,OV90,inactive
same,Potency,PA-1,inactive
same,Potency,SKOV3,inactive
same,Potency,Tov-21-G,inactive
same,Potency,Tov112D,inactive
same,Potency,astro,inactive

# From PubChem BioAssay (NCATS)
